From PubChem BioAssay (NCATS) come the findings set out here.

A number with no mark means an inactive call. Results filed as inconclusive are left out. The source made the active and inactive calls. Unless noted, calls follow the shape of the dose curve; as a rule, active = well fitted curve in either direction with a large enough effect (not every such curve was filed as active); inconclusive = small, poorly fitted or top-dose-only effect, or another doubt; inactive = flat fitted curve, though single readings scatter.

Sequence of Lysosomal acid glucosylceramidase (Homo sapiens) (P04062 whole entry, looked up): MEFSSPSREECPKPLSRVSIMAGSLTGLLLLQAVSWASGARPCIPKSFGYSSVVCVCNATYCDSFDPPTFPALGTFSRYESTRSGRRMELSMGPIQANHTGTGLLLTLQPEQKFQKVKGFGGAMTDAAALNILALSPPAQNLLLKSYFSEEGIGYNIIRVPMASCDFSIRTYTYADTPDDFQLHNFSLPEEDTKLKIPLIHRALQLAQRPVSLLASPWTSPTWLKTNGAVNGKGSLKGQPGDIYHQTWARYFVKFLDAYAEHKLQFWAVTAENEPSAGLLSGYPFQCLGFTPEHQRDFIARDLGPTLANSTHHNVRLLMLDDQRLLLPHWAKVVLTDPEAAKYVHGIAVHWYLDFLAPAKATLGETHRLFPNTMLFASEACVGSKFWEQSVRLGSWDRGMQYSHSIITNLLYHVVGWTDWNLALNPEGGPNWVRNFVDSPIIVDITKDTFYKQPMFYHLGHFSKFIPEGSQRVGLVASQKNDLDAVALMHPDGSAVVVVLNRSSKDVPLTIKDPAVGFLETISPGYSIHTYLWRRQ
Sequence of Cytochrome P450 1A2 (Homo sapiens) (P05177 whole entry, looked up): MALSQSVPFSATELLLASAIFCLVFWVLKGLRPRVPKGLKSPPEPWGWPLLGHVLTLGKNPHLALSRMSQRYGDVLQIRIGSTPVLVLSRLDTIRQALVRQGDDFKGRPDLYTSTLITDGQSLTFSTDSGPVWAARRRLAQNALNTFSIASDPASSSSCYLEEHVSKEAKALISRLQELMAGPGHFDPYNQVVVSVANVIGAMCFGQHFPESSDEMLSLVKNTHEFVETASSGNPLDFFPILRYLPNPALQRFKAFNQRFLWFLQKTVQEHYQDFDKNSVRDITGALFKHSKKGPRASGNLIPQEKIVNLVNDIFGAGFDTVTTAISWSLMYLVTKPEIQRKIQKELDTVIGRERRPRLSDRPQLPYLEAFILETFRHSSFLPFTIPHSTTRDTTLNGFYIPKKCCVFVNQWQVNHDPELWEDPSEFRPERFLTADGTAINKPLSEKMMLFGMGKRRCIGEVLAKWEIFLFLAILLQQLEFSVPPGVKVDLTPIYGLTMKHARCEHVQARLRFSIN

One experiment deals with Lysosomal acid glucosylceramidase (Homo sapiens) (UniProt P04062). Briefly: Glucocerebrosidase-p2 (AID 348; in the data active = potency below about 10 µM; also: potency is read from the fitted curve at half-maximal effect). The following applies: purified GBA, blue fluorogenic substrate, 40 min. The method, boiled down:
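Compounds titrated from 0.6 nM upwards against 0.2 nM enzyme in pH 5.9 citric acid/KH2PO4, taurocholate, tween-20; blue fluorogenic substrate 80 uM, 40 min room temperature, stopped and read Ex 365/Em 440 for AC50.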
With `Cc1cccc(CNc2ncnc3ccc(-c4ccc5c(c4)OCO5)cc23)c1`, the Potency was > 11.4 µM.

In the case of `c1cncc(CNc2ncnc3ccc(-c4cccnc4)cc23)c1`, the Potency is > 11.4 µM.

Regarding `COc1cccc(-c2ccc3ncnc(N(C)Cc4ccco4)c3c2)c1`, the Potency was > 11.4 µM.

Regarding `CN(Cc1ccco1)c1ncnc2ccc(-c3cccnc3)cc12`, the Potency is > 11.4 µM.

As to `CN(Cc1ccco1)c1ncnc2ccc(-c3ccoc3)cc12`, the Potency was > 11.4 µM.

On to `c1nc(N2CCNCC2)c2cc(-c3ccc4c(c3)OCO4)ccc2n1`, for which the Potency is > 11.4 µM.

Test system in the next experiment: not listed separately
Briefly: AP1 Signaling Pathway (AID 357).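 Also: ME-180 reporter cells stimulated with EGF at its EC50 level; % is scaled to controls: 0 for no effect and ±100 for the full control effect.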 Conditions: ME-180 AP-1-bla reporter, EGF-induced, beta-lactamase ratio, 5 h; at 7.69 µM (top of the series) unless noted. The method, boiled down: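 Beta-lactamase reporter under AP-1 response element, ME-180 background. Stimulus: EC50 EGF. Compound exposure 5 h, 37 °C. Detection: CCF4, 2.5 h RT, 460/530 nm. Values: AC50 from titration.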
As for `COc1cccc(-c2ccc3ncnc(N(C)Cc4ccco4)c3c2)c1`, the activity change, negative = inhibition is -18.7%.

On to `CN(Cc1ccco1)c1ncnc2ccc(-c3ccoc3)cc12`, for which the activity change, negative = inhibition is -16.7%.

With `Cc1cccc(CNc2ncnc3ccc(-c4ccoc4)cc23)c1`, the activity change, negative = inhibition was -19.9%.

As for `c1nc(N2CCNCC2)c2cc(-c3ccc4c(c3)OCO4)ccc2n1`, the activity change, negative = inhibition is -9.83%.

The target in another experiment is Cytochrome P450 1A2 (Homo sapiens) (UniProt P05177). Briefly: p450-cyp1a2 (AID 410; calls by dose curve; also: potency is read from the fitted curve at half-maximal effect). Conditions: recombinant CYP1A2, luciferin-ME demethylation, luminescence; series mostly up to 57 µM. The method, boiled down:
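Inhibition was calculated relative to 57 uM furafylline (full inhibition). The reaction used human CYP1A2 at 20nM with Luciferin-ME at its Km, 100uM, driven by an NADPH-regenerating system for 60 min at room temperature.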
As for `Cc1cccc(CNc2ncnc3ccc(-c4cccnc4)cc23)c1`, the Potency is 0.316 µM (active).

As for `Cc1cccc(CNc2ncnc3ccc(-c4ccc5c(c4)OCO5)cc23)c1`, the Potency is 0.501 µM (active).

Take `COc1cccc(-c2ccc3ncnc(N(C)Cc4ccco4)c3c2)c1`: the Potency was 1.26 µM (active).

For `CN(Cc1ccco1)c1ncnc2ccc(-c3ccoc3)cc12`, the Potency was 2.51 µM (active).

In the case of `Cc1cccc(CNc2ncnc3ccc(-c4ccoc4)cc23)c1`, the Potency was 3.98 µM (active).

With `c1nc(N2CCNCC2)c2cc(-c3ccc4c(c3)OCO4)ccc2n1`, the Potency was 2 µM (active).

Test system in the next experiment: not listed separately
Briefly: NFAT Signaling Pathway (AID 444).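 Also: carbachol stimulus at about its EC50 of 1 µM final; % is scaled to controls: 0 for no effect and ±100 for the full control effect.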 The following applies: Jurkat NFAT-bla M1, carbachol, beta-lactamase ratio, 5 h; at 7.69 µM (top of the series) unless noted. The method, boiled down:
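Jurkat cells carrying an NFAT-driven β-lactamase reporter and co-transfected muscarinic M1 receptor were treated with compound plus carbachol (1 uM final, an EC50 level) for 5 h at 37 °C. CCF4 loading followed for 1 h at RT; 460/530 nm ratio gave %activity.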
For the molecule `COc1cccc(-c2ccc3ncnc(N(C)Cc4ccco4)c3c2)c1`, the activity change, negative = inhibition is -8.47%.

As for `CN(Cc1ccco1)c1ncnc2ccc(-c3ccoc3)cc12`, the activity change, negative = inhibition was -26.3%.

On to `Cc1cccc(CNc2ncnc3ccc(-c4ccoc4)cc23)c1`, for which the activity change, negative = inhibition is -14.2%.

As to `COc1cccc(-c2ccc3ncnc(NCc4cccs4)c3c2)c1`, the activity change, negative = inhibition is 23.9%.

On to `c1nc(N2CCNCC2)c2cc(-c3ccc4c(c3)OCO4)ccc2n1`, for which the activity change, negative = inhibition is -0.53%.

Test system in another experiment: not listed separately
Briefly: Stat Signaling Pathway (AID 446).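 Also: ME-180 cervical cancer cells given 40 pM IL-6 alongside compound; SIE-controlled beta-lactamase reporter measured as 460/530 nm FRET emission ratio; % is scaled to controls: 0 for no effect and ±100 for the full control effect.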 Conditions: ME-180 (cervical carcinoma) SIE beta-lactamase reporter, IL-6 stimulated, 5 h; at 7.69 µM (top of the series) unless noted. The method, boiled down: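 IL-6/STAT signaling read in ME-180 cells via an SIE beta-lactamase reporter. Stimulus was 40 pM IL-6 (its AC50) for 5 hrs, so both activation and inhibition register.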
Consider `Cc1cccc(CNc2ncnc3ccc(-c4ccc5c(c4)OCO5)cc23)c1`, for which the activity, negative = inhibition was -13.6%.

Take `COc1cccc(-c2ccc3ncnc(N(C)Cc4ccco4)c3c2)c1`: the activity, negative = inhibition was -14.9%.

As to `CN(Cc1ccco1)c1ncnc2ccc(-c3cccnc3)cc12`, the activity, negative = inhibition is -12.5%.

Turning to `Cc1cccc(CNc2ncnc3ccc(-c4ccoc4)cc23)c1`, the activity, negative = inhibition is -30%.

With `COc1cccc(-c2ccc3ncnc(NCc4cccs4)c3c2)c1`, the activity, negative = inhibition was -19.5%.

For the molecule `c1nc(N2CCNCC2)c2cc(-c3ccc4c(c3)OCO4)ccc2n1`, the activity, negative = inhibition was 1.4%.
